Experiment [1] in a line: P-glycoprotein substrates identified in KB-8-5-11 adenocarcinoma cell line, qHTS therapeutic library screen (AID 1346987). Further: nearly all actives have a fitted effect of over 65% in size. Put shortly: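 KB-8-5-11, a colchicine-selected P-gp-overexpressing KB-3-1 subline, was grown without colchicine for the assay. Cells were seeded at 500 cells/well, dosed in concentration-response and incubated 72 h at 37 degree C, 5% CO2. Viability was read by CellTiter-Glo luminescence.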

Experiment [2] concerns Zika virus NS2B-NS3 protease (linked construct). In words: Primary screen NINDS Rhodamine qHTS for Zika virus inhibitors (AID 1347160). Further: nearly all actives have a fitted effect of over 55% in size. Further: potency means the concentration at half of the fitted maximal effect. Put shortly:
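In 10 mM Tris-HCl pH 8.0 containing 0.01% Tween 20, linked NS2B-NS3 protease (25 nM final) is exposed to test compounds for 15 min. Cleavage of 1.5 microM Rhodamine110 substrate is tracked by fluorescence over 15 min.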

A short description of experiment [3]: Confirmatory screen GU Rhodamine qHTS for Zika virus inhibitors qHTS (AID 1347157). Further: potency means the concentration at half of the fitted maximal effect; nearly all actives have a fitted effect of over 70% in size. Put shortly: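 Buffer 10 mM Tris-HCl pH 8.0, 0.01% Tween 20. Unlinked protease 25 nM; compound preincubation 15 min, RT, protected from light. Substrate Rhod110, 1.5 microM; ~15% conversion in 15 min.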
A short description of experiment [4]: ZIKV-mCherry secondary qHTS for Zika virus inhibitors (AID 1347158). Further: top concentration of the series differs between compounds. An outline of the steps: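 Vero cells (5,000/well) were given compound, then infected with ZIKV-mCherry at MOI 1 for 48–72 h at 37 °C. After PFA fixation and Hoechst staining, imaging gave percent mCherry-positive cells. The positivity threshold was RFU above 450, 3 SD over negative controls.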

The test system of experiment [5] is Zika virus NS2B-NS3 protease (unlinked complex). In words: Primary screen GU Rhodamine qHTS for Zika virus inhibitors: Unlinked NS2B-NS3 protease assay (AID 1347159). Further: nearly all actives have a fitted effect of over 60% in size. Further: potency means the concentration at half of the fitted maximal effect. An outline of the steps: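 Percent inhibition derives from the 15-min fluorescence change (ex 480, em 540 nm), normalized to no-enzyme and no-inhibitor wells. Reactions contained 25 nM NS2B-NS3 complex and 1.5 microM substrate in 10 mM Tris-HCl pH 8.0.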

Experiment [6] is described as follows: Confirmatory screen NINDS Rhodamine qHTS for Zika virus inhibitors (AID 1347161). Further: potency means the concentration at half of the fitted maximal effect; nearly all actives have a fitted effect of over 60% in size. An outline of the steps:
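Aprotinin served as in-plate control. Conditions: 25 nM linked NS2B-NS3, pH 8.0 Tris buffer, titrated compounds, 15 min preincubation and 15 min reaction with 1.5 microM Rhod110 substrate at room temperature.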

The subject of experiment [7] is Zika virus NS2B-NS3 protease (linked). Description: 384 well plate NINDS AMC confirmatory qHTS for Zika virus inhibitors (AID 1347163). Further: nearly all actives have a fitted effect of over 50% in size. Further: potency means the concentration at half of the fitted maximal effect. An outline of the steps:
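Linked NS2B-NS3 protease (final 5 nM, 30 nM or 60 nM) was preincubated with compounds (final up to 1 mM) for ~15 minutes. Ac-VKTGKR-AMC substrate (final 30 microM) then reacted for 25 minutes at room temperature in the dark. Fluorescence (ex 355/em 460 nm) was normalized to no-enzyme and no-inhibitor controls.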

For experiment [8], the system named is Zika virus NS2B-NS3 protease (linked construct). In words: 384 well plate NINDS Rhodamine confirmatory qHTS for Zika virus inhibitors (AID 1347164).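 Further: fluorescence from protease cleavage of Ac-LKRR-rhodamine 110 substrate; nearly all actives have a fitted effect of over 65% in size.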 Further: potency means the concentration at half of the fitted maximal effect. Put shortly: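 Enzyme (final 5/30/60 nM) + cpd (DMSO), ~15 min; add Ac-LKRR-Rd 10 microM final; 25 min RT, dark; FI ex 485/em 538; normalized to no-enzyme, no-inhibitor ctrls; aprotinin intraplate ctrl.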
The nature of experiment [9]: Vero cells viability qHTS for Zika virus inhibitors (AID 1347167). An outline of the steps:
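Cells seeded at 2.5 x 10^5 cells/mL in DMEM with 4% FBS and attached overnight at 37 degrees C, then exposed to compound for 24 to 48 hours. Viability read as ATP content by CellTiter Glo luminescence.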

In experiment [10] the test system is Zika virus NS2B-NS3 protease (linked construct). Description: Confirmatory screen NINDS AMC qHTS for Zika virus inhibitors (AID 1347152). Further: potency means the concentration at half of the fitted maximal effect; nearly all actives have a fitted effect of over 70% in size. Put shortly: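 Enzyme (1 nM, linked construct) was preincubated with compound for 15 minutes at room temperature in 10 mM Tris-HCl pH 8.0 with 0.01% Tween 20. Bz-Nle-Lys-Arg-Arg-AMC was then added to 10 microM, and AMC fluorescence was recorded immediately and after 15 minutes.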

Experiment [11] concerns Zika virus NS2B-NS3 protease (unlinked complex). In words: Confirmatory screen GU AMC qHTS for Zika virus inhibitors (AID 1347153).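 Further: enzyme at 25 nM with substrate at 10 µM below its Km of 18.3 µM; potency means the concentration at half of the fitted maximal effect; nearly all actives have a fitted effect of over 70% in size.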 Put shortly: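 Compounds were preincubated 15 min at room temperature with 25 nM noncovalent NS2B-NS3 protease at pH 8.0; AMC substrate added at 10 microM and 15-min fluorescence gain (340/450 nm) converted to percent inhibition, fitted 4-parameter.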

Each structure is given as a SMILES string. Results filed as inconclusive are left out. The source made the active and inactive calls. The call rests on the fitted dose curve; in most records, active means well fitted curve in the direction sought with a large enough effect; inconclusive means small, poorly fitted or top-dose-only effect, or another doubt; inactive means no such curve, though single readings can be large; an effect the other way counts as inactive or inconclusive.

For `COc1ccc(C(=O)OC2C3C=COC(OC4OC(CO)C(O)C(O)C4O)C3C3(CO)OC23)cc1OC` (configuration not stated), the Potency result in experiment [1] and in experiment [2] was “inactive” throughout.
Take `C=C(C(=O)O)[C@@H]1CC[C@H](C)[C@@H]2CC(=O)C(C)=C2C1`: the Potency entry in [1] and in experiment [2] was “inactive” in each case.
With `CC(C)(O)C1CC=C(C(=O)OC[C@H]2O[C@@H](OC(=O)C3=CCC(C(C)(C)O)CC3)[C@H](O)[C@@H](O)[C@@H]2O)CC1` (some centres not stated), the Potency entry in experiment [1] and in experiment [2] was “inactive” throughout.
Turning to `CC(C)c1ccc2c(c1)C(=O)CC1C(C)(C(=O)O)CCCC21C` (configuration not stated), the Potency result in experiment [1] and in experiment [2] was “inactive” throughout.
On to `CC1(C)CC[C@]2(C(=O)O)CC[C@]3(C)C(=CCC4[C@@]5(C)CC[C@H](O)C(C)(C)C5CC[C@]43C)C2C1` (some centres not stated), for which the Potency entry in experiment [1] and in experiment [2] was “inactive” throughout.
As for `COc1cccc(OC)c1-c1cc(C(=O)N[C@@H](CC(C)C)C(=O)O)nn1-c1ccnc2cc(Cl)ccc12`, the Potency in experiment [3] was 17.5 µM (active); in [5], 22.4 µM (active); in experiment [2] it was 10 µM (active); in experiment [6] it was 12.4 µM (active); in experiment [7] it was 31.6 µM (active). In addition, the Potency entry in [4] and in experiment [8] was “inactive” each time. Further, in experiment [9], the compound was classed as inactive.
Turning to `CC1CCC2C(C)(C)C(O)C(O)CC2(C)C12Cc1c(O)cc(CO)c(C=O)c1O2` (configuration not stated), the Potency entry in experiment [1] and in experiment [2] was “inactive” throughout.
In the case of `COc1cc(Nc2nc3ccccc3nc2NS(=O)(=O)c2cccc(NC(=O)c3ccc(C)c(OC)c3)c2)cc(OC)c1`, the Potency in [10] was 13.9 µM (active); in experiment [3] it was 1.39 µM (active); in experiment [5] it was 3.55 µM (active); in experiment [2], 7.94 µM (active); in experiment [6], 1.97 µM (active). Further, the Potency entry in [7] and in experiment [8] was “inactive” each time. Besides, the compound was classed as inactive in experiment [9].
Take `C=C(C(=O)O)C1CC(OC(=O)CC(C)CC)C2(C)CCCC(=C)C2C1` (configuration not stated): the Potency entry in experiment [1] and in experiment [2] was “inactive” in each case.
As to `Cc1ccc([C@@H]2CC=C(C(=O)O)[C@H](c3ccc(C(C)(C)C)cc3)N2S(=O)(=O)c2ccc(C)cc2)cc1`, the Potency in experiment [10] is 15.6 µM (active); in experiment [11] it was 19.7 µM (active); in experiment [3], 3.12 µM (active); in experiment [5], 2.51 µM (active); in experiment [2], 2.24 µM (active); in [6] it was 2.78 µM (active). The Potency in experiment [7] was 3.55 µM (active); in experiment [8], 4.47 µM (active). For the same compound, in experiment [9], the compound was classed as inactive.
For the compound `O=C(O)C[C@H]1CCC(=O)[C@@H]1C/C=C\CCO`, the Potency entry in [1] and in experiment [2] was “inactive” each time.
With `CC(=O)O[C@@H]1C=C2[C@H](CC[C@@]3(C)[C@@]2(O)CC[C@H]2Cc4c([nH]c5ccccc45)[C@@]23C)O[C@@H]1C(C)(C)O`, the Potency entry in experiment [1] and in [2] was “inactive” each time.
As for `CC1=C(CCC(C)O[C@@H]2O[C@H](CO)[C@@H](O)[C@H](O)[C@H]2O)C(C)(C)CC(O)C1` (some centres not stated), the Potency result in [1] and in [2] was “inactive” in each case.
Take `CC(C)c1ccc2c(c1)C(O)CC1C(C)(C(=O)O)CCCC21C` (configuration not stated): the Potency result in [1] and in [2] was “inactive” each time.
For the compound `O=C(O)CCc1ccc(NCc2cccc3c2CCCN3CCOc2ccccc2)cc1F`, in experiment [5], the Potency was 3.16 µM (active).
In the case of `Cn1c2ccc(NC(=O)c3ccccc3)cc2c(=O)n2nc(C(=O)O)cc12`, the Potency entry in [1] and in [2] was “inactive” in each case.
As for `C/C(=C\CC/C(C)=C/CC[C@]1(C)CCc2cc(O)cc(C)c2O1)CC/C=C(\C)C(=O)O`, the Potency in experiment [10] was 19.2 µM (active); in experiment [3], 3.83 µM (active); in experiment [5], 8.91 µM (active); in [2] it was 2.2 µM (active); in experiment [6], 1.92 µM (active); in experiment [7] it was 5.01 µM (active). In addition, the Potency in [8] is 2.51 µM (active). The Potency entry in experiment [4] was “inactive”. Also, in [9], the compound was called inactive.
With `O=C(O)c1cccc(CN2C(=O)/C(=C(\c3ccccc3)c3ccc(Cl)cc3)c3ccccc32)c1`, in experiment [5], the Potency is 1.41 µM (active).
Take `O=C1C[C@@]2(C(=O)N1)C(=O)N(Cc1ccc(Br)cc1F)C(=O)c1cccn12`: the Potency entry in experiment [1] and in experiment [2] was “inactive” each time.
Take `CC(C(=O)Nc1cc(C#N)ccc1CCCC(=O)O)c1ccc(F)c2ccccc12` (configuration not stated): the Potency entry in experiment [1] and in [2] was “inactive” throughout.
For `Cc1cc(OCCN2CCOCC2)nn1-c1ccc2ccccc2c1`, the Potency entry in experiment [5] is “inactive”.
Turning to `COCC1OC(OC(C)(C)C2CCC3(C)C=C(C4CCC5C4(C)CC(O)C4OC(C(C)(C)O)CCC45C)CCC3O2)C(NC(C)=O)C(O)C1O` (configuration not stated), the Potency result in [1] and in experiment [2] was “inactive” throughout.

These data come from PubChem BioAssay (NCATS).
